VACV Venus inh: qHTS for Stage-Specific Inhibitors of Vaccinia Orthopoxvirus: Venus Reporter Primary qHTS; Vaccinia virus Venus reporter expression, fluorescence; Potency, µM (highest dose often 36.5 µM), without a hit: at the top dose activity change, negative = inhibition, hits mostly inhibitors; 330,000 compounds, 0.46% hits; AID 720580, 2013; calls by dose curve; tested in A549 cells; also: nearly all actives have a fitted effect of over 30% in size
Vaccinia mCherry: qHTS for Stage-Specific Inhibitors of Vaccinia Orthopoxvirus: mCherry Reporter Primary qHTS. Vaccinia virus mCherry reporter infection, fluorescence. Potency, µM (doses to about 36.5 µM), inactives show at the top dose activity change, negative = inhibition, hits mostly inhibitors. 310,000 compounds, 0.63% hits. AID 720579, 2013; calls by dose curve; tested in A549 cells; also: nearly all actives have a fitted effect of over 35% in size
HCV inhibitor: qHTS Assay for Inhibitors of Hepatitis C Virus (HCV) | AID 651820, 2012 | Huh7.5.1 HCVcc-Cre infection, luciferase reporter, 44 h | 340,000 compounds, 3.4% hits | Potency, µM (highest dose often 41.8 µM), without a hit: at the top dose activity change, negative = inhibition, hits mostly inhibitors; active = well fitted inhibition curve with a large enough effect; inconclusive = small, poorly fitted or top-dose-only effect, or another doubt; inactive = no such curve, though single readings can be large or run the other way
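Infectious HCVcc-Cre (~0.5 moi) was added to cells just after compound, with cells seeded 4 h earlier at 1,000 per well. Luciferase activity after 44 h culture reported infection; substrate was incubated 15 min at room temperature before reading.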
* = called active by the depositor; i = inactive; ? = inconclusive; · = no result shown; [ ] = dose if it differs, or a comment. Most compounds without a hit are left out; they make up all but 3.3% or so of the library. % is scaled to controls: 0 for no effect and ±100 for the full control effect; potency is read from the fitted curve at half-maximal effect.

SMILES	VACV Venus inh	Vaccinia mCherry	HCV inhibitor
CCOC(=O)c1ccc(NC(=O)c2cccc(S(=O)(=O)N3CCOCC3)c2)cc1	?	·	3.5µM*
Cc1ccc(COC(=O)CCN=C2NS(=O)(=O)c3ccccc32)cc1	-6%	-14%	9%
O=C(CN(Cc1ccco1)C(=O)CNS(=O)(=O)c1ccc(F)cc1)NCc1ccccc1	-5%	-16%	-8%
O=c1[nH]c(/C=C2\C=Nc3ccccc32)c(O)n1Cc1ccccc1F	?	?	4.5µM*
Cc1cccc2[nH]c3c(N4CCN(C(=O)c5ccco5)CC4)ncnc3c12	·	·	-35%
CCN(CC)C(=O)CSc1nc(-c2ccc(C)cc2)nc2c1Cc1c(CO)cnc(C)c1O2	-21%	-16%	·
COc1ccc(N(C(=O)c2cccnc2)S(=O)(=O)c2ccc(F)cc2)cc1	-6%	-12%	10%
COC(=O)C1=C(C)N(Cc2ccccc2)C(=NCCc2cccnc2)N[C@H]1c1ccccc1	-20%	4%	-1%
COc1ccccc1CCNC(=O)C1CCN(c2nnc(C)c3c(C)n(-c4ccc(C)cc4)nc23)CC1	10µM*	14µM*	?
CCOC(=O)c1cc(-c2ccc(F)cc2)n(CCC(=O)NC2CCN(Cc3ccccc3)CC2)c1C	·	·	4µM*
Clc1ccc(CN2CCCCCCC2)cc1Cl	-14%	-15%	-19%
COc1ccc(Cl)cc1NC(=O)Cn1c(=O)c(-c2ccccc2NC(C)=O)nc2ccccc21	-10%	-14%	·
CC[C@]12c3[nH]c4ccc(Cl)cc4c3CCN1C(=O)[C@@H](CC(=O)NCC13CC4CC(CC(C4)C1)C3)C[C@@H]2C(=O)N1CCN(C(=O)c2ccco2)CC1	14µM*	11µM*	?
CCN1C(=O)[C@H]2[C@@H](c3ccc(C(F)(F)F)cc3)N[C@]3(CCCN(Cc4ccc(F)cc4)C3=O)[C@H]2C1=O	?	-16%	·
COc1ccc(/C=C/C(=O)Nc2ccc(-n3nncc3-c3ccccc3)cc2)cc1OC	-24%	-6%	13µM*
CCn1c(=O)c(CCC(=O)NCC2CCCO2)c(C)c2c(C)nn(-c3ccccc3)c21 (stereo not drawn)	-3%[7.34 µM]	-5%[7.34 µM]	13µM*
COc1ccc(C(=O)C2CCN(C(=O)c3ccc(OC)cc3)CC2)cc1	?	-23%	7.9µM*
CCN(CC)S(=O)(=O)c1ccc(NC(=O)CSc2nnc3c(n2)[nH]c2ccccc23)cc1	?	-13%	·
CCOc1ccc(NC(=O)Cc2csc(COc3cccc(C)c3)n2)cc1	-1%	-11%	·
CCC(C)n1c(SCc2ccc([N+](=O)[O-])cc2)nc2ccsc2c1=O (stereo not drawn)	-10%	-23%	10µM*
C=Cc1ccc(C(=O)N2CCc3c(cnc(C)c3CNC(=O)c3ccc4c(c3)OCO4)C2)cc1	-6%	-9%	·
Cc1cccc(OCCn2nnc3sc4c(c3c2=O)CCCC4)c1	2%	-4%	·
COc1ccc(C2C(CN3CCOCC3)C(=O)N2c2ccccc2)cc1 (stereo not drawn)	-14%	-17%	13%
Cc1c(Cl)ccc2c(C(O)CBr)cc(-c3ccccc3)nc12 (stereo not drawn)	-14%	-5%	10µM*
O=C1CC(NS(=O)(=O)c2ccccc2F)CN1c1ccc2c(c1)OCCO2 (stereo not drawn)	-5%	i	20%
SMILES	VACV Venus inh	Vaccinia mCherry	HCV inhibitor
COc1ccccc1CNC(=O)c1nccnc1CO	-5%	-5%	14%
CCn1c(=O)c2cc(C(=O)NCCc3ccc(OC)c(OC)c3)sc2c2ccccc21	-8%	-13%	·
Oc1c(N=NC(=S)Nc2ccccc2F)c2ccccc2n1Cc1ccccc1F	·	·	13µM*
CCN(CC)c1ccc(/C=N/NC(=O)c2cccc(S(=O)(=O)Nc3ccccc3OC)c2)c(O)c1	?	2.5µM*	10µM*
COCCCNC(=O)CSc1nc2cc3c(cc2c(=O)n1CCCC(=O)NCc1ccc2c(c1)OCO2)OCO3	-8%	-5%	·
COc1ccc(CCC(=O)NCCc2csc(-c3ccc(C(F)(F)F)cc3)n2)cc1	-17%	-13%	·
C=CCc1ccc(OC(=O)NC2CCCCC2)c(OC)c1	-5%	-14%	0%
CC(C)Cn1nc(NC(=O)c2cccc(Cl)c2)c2cc3ccccc3nc21	-14%	-11%	·
COC(=O)[C@H](C)N(Cc1ccc(Cl)c(Cl)c1)S(=O)(=O)CCN1CCN(c2ccccc2)CC1	?	14µM*	?
Cc1ccccc1OCC(=O)NCC(=O)OCC(=O)c1ccc2c(c1)CCCC2	-3%	11%	·
CNc1c(Cl)cc(C=O)cc1Cl	-9%	25%	·
CC(=O)N[C@@H](C)c1nc2ccccc2n1CCCN1CCN(c2nc(-c3ccc(C)cc3)cs2)CC1	?	?	3.5µM*
O=C(Nc1ccc(F)cc1F)c1ccc2nc(N3CCOCC3)sc2c1	-7%	i	13µM*
Cc1sc2ccccc2[n+]1CCCC[n+]1c(C)sc2ccccc21	?	2.8µM*	·
O=C(Nc1ccc(Br)cn1)c1cnn2c1NC(=C1CC1)C=C2C(F)F	-27%	-22%	·
O=C(COC(=O)c1cc(S(=O)(=O)N2CCOCC2)ccc1F)c1ccccc1	·	·	4%
COc1ccc(NS(=O)(=O)c2cccc(NC(=O)CCC(=O)c3cccs3)c2)cc1	-5%	-10%	8%
COc1ccc(C(CNc2ccc(S(=O)(=O)N3CCCC3)cc2[N+](=O)[O-])N2CCCC2)cc1 (stereo not drawn)	-10%	-15%	?
Cc1ccc(-c2cc(-c3ccc(C)cc3O)[nH]n2)cc1	·	·	-29%
CCCCN(C)CCNC(=O)Cn1ncc2c3ccccc3n(CCC)c2c1=O	-15%	-9%	·
CCNc1nnc(SCC(=O)NC2CCCCCC2)s1	-10%	-21%	11%
Cc1ccccc1NC(=O)c1cc(C(=O)c2cc(Cl)ccc2O)cn(-c2ccccc2C)c1=O	?	?	13µM*
CCCCn1nc(NC(=O)c2cccc(Cl)c2)c2cc3ccccc3nc21	1%	-11%	·
CN1CCN(c2ccc(NC(=S)NC(=O)c3cccc4c(Br)cccc34)cc2)CC1	-6%	-9%	?
O=C(c1ccc2c(c1)OCO2)C1CCCN(Cc2ccc(OC(F)F)cc2)C1 (stereo not drawn)	·	·	13µM*
SMILES	VACV Venus inh	Vaccinia mCherry	HCV inhibitor
CCN1CCN(c2ccc(S(=O)(=O)N3CCCCC3)cc2NC(=O)c2ccc([N+](=O)[O-])o2)CC1	10µM*	4µM*	3.5µM*
O=C(c1cccs1)N1N=C(c2ccc(O)cc2)CC1c1ccccc1 (stereo not drawn)	-28%	-10%	?
CCCn1nc(NC(=O)CC(C)C)c2cc3cccc(C)c3nc21	-10%	-8%	-6%
COc1ccc(C(=O)NC(c2ccc(OC)c(OC)c2)c2cc(Cl)c3cccnc3c2O)cc1 (stereo not drawn)	?	4.5µM*	·
CN(C)c1ccc(C2=Cc3ccccc3C2)cc1	-6%	-3%	·
COc1ccc(CCNS(=O)(=O)c2cc(-c3cc(C)no3)ccc2OC)cc1OC	-12%	i	·
Nc1ccc(NC(=O)c2cccc(C(=O)Nc3ccc(N)cc3Cl)c2)c(Cl)c1	?	-10%	-17%
Cc1ccc2[nH]c3c(c2c1)CCN(C)C3	·	·	-16%
